Sampled rows, rich in hits. Any-hit rate of the full collection: about 2.8%.
PI5P4K alpha inh: blocks human PI5P4K alpha kinase activity; PI5P4Kalpha enzyme, ADP-Glo luminescence, 60 min; active compounds read low; 330,000 tested, 1.2% active; max response, %; P48426; AID 652105; active = max response of -50% or lower; inconclusive = between -30% and -50%; inactive = -30% or higher; note: value at the top dose of about 77 µM
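qHTS, 1536-well: enzyme/substrate mix, compound by pin tool, 5 microM ATP final; RT 60 min; ADP-Glo reagents 1 (45 min) then 2 (30 min); luminescence.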
POLB inh: inhibitors of human DNA polymerase beta | P06746 | Pol beta primer extension/strand displacement, fluorescence kinetic | Potency, µM (top dose mostly 114 µM), most hits filed as inhibitors | 340,000 tested, 1.3% active | AID 485314
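Reaction started by 50 nM substrate onto compound-treated Pol beta (10 nM, 15 min preincubation, room temperature); plates read at 0 min and 10 min. Normalized concentration-effect data fitted by four-parameter Hill equation.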
Pol eta inh-1: blocks human DNA polymerase eta activity | 390,000 tested, 1.2% active | Potency, µM (highest dose often 114 µM), usual class: inhibitors | recombinant Pol eta, fluorescent DNA replication assay | Q9Y253
Target sequence (Q9Y253 whole entry, looked up): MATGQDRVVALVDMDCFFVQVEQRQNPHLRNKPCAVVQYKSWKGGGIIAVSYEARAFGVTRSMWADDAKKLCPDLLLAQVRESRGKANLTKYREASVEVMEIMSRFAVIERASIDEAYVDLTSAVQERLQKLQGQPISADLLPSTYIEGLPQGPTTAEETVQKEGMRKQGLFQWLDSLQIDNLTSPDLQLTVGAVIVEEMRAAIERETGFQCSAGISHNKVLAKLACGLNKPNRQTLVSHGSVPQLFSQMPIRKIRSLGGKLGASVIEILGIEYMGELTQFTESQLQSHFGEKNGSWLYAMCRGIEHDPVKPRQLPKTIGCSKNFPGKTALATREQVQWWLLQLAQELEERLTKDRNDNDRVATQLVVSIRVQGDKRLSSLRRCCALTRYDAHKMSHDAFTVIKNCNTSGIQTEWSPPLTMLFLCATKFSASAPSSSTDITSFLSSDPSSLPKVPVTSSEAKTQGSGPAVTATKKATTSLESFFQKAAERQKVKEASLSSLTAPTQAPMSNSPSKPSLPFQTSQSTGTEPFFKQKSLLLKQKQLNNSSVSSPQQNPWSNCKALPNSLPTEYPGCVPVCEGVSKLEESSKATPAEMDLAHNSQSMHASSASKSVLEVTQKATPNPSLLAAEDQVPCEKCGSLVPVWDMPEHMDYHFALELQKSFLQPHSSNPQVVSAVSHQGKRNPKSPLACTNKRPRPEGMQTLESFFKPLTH
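Fluorescent replication assay: 50 nM final substrate added after a 15 min room-temperature compound preincubation with 10 nM enzyme. Signal taken at 0 min and again at 10 min.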
POLI inh: inhibitors of human DNA polymerase iota | Pol iota fluorescent replication assay, 10 min | Potency, µM (doses to about 115 µM), actives largely listed as inhibitors | AID 588590 | Q9UNA4 | 390,000 tested, 1% active
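Fluorescent replication assay read twice, at 0 min and 10 min after adding 50 nM (final) substrate. Enzyme (10 nM) and compounds were first incubated 15 min at room temperature; enzyme-free buffer wells were negative controls.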
FEN1 inhibitor: human FEN1 inhibition. P39748. Recombinant FEN1 flap cleavage, fluorescence, 15 min. Potency, µM (doses to about 114 µM), actives largely listed as inhibitors. 390,000 tested, 0.35% active; note: nearly all actives have a fitted effect of over 65% in size
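Concentration–response screening of FEN1 (10 nM): 15 min compound preincubation at room temperature, reaction started with 50 nM substrate and read at 0 and 15 min. Corrected, normalized data were fitted by a four-parameter Hill equation.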
Pol kappa inh-1: inhibitors of human DNA polymerase kappa; Q9UBT6; purified Pol kappa, fluorescent DNA synthesis assay, 10 min; Potency, µM (doses to about 107 µM), usual class: inhibitors; 400,000 tested, 0.53% active
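Fluorescent qHTS in 1536-well format: enzyme (10 nM) and compound sat 15 min at room temperature before 50 nM substrate (final) was added. Signal taken at 0 and 10 min; no-enzyme buffer wells were negative controls.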
GALK inh confirm: confirmation of human galactokinase (GALK) inhibitors; Potency, µM (doses to about 115 µM), most hits filed as inhibitors; shares compounds with Pol eta inh-1; 150 tested, 70% active; purified GALK, Kinase-Glo ATP depletion luminescence
GALK redox cs: counter-screen for GALK inhibitors: redox cycling H2O2 generation; AID 2035; 150 tested, 40% active; Phenol red-HRP H2O2 redox cycling, absorbance 600 nm; Potency, µM (titrated, usually from 115 µM), usual class: inhibitors; shares compounds with Pol eta inh-1
HEK293 viability: counter-screen for GALK inhibitors: HEK293 cell cytotoxicity; 170 tested, 10% active; Potency, µM (doses to about 46.1 µM), most hits filed as inhibitors; HEK-293 viability, ATP luminescence (CellTiter-Glo), 24/48 h; shares compounds with Pol eta inh-1
Pol kappa inh-2: Pol kappa (human) inhibition, cherry-pick confirmation; Potency, µM, hits mostly inhibitors; AID 720501; shares compounds with Pol eta inh-1; 920 tested, 76% active; purified Pol-kappa, fluorescent strand-displacement substrate
Pol eta inh-2: Pol eta (human) inhibition, cherry-pick confirmation; shares compounds with Pol eta inh-1; Pol eta primer extension, TAMRA/BHQ fluorescence, 10 min; Potency, µM, usual class: inhibitors; 2,600 tested, 64% active
Each line names hits and unclear results; the compound was inactive in the other large screens (follow-up assays come after a bar, where shown). Unless noted, calls come from the whole dose curve; as a rule, active = well fitted curve in the direction sought with a large enough effect; inconclusive = small, poorly fitted or top-dose-only effect, or another doubt; inactive = no such curve, though single readings can be large; an effect the other way counts as inactive or inconclusive.

Cc1ccc(OCCn2cccc2/C=C2/C(=O)NC(=O)N(Cc3ccco3)C2=O)cc1	PI5P4K alpha inh inconclusive, Pol eta inh-1 20µM, POLI inh 8.9µM, FEN1 inhibitor inconclusive, Pol kappa inh-1 28µM | Pol eta inh-2 67
O=c1oc2ccccc2c(O)c1C(c1ccc([N+](=O)[O-])cc1)c1c(O)c2ccccc2oc1=O	PI5P4K alpha inh inconclusive, POLB inh 50µM, Pol eta inh-1 20µM, POLI inh inconclusive, Pol kappa inh-1 inconclusive | GALK inh confirm 27µM | GALK redox cs inactive | HEK293 viability inactive
Cc1ccc(-n2c(C)cc(/C=C3/C(=O)NC(=O)N(Cc4ccco4)C3=O)c2C)cc1	POLB inh inconclusive, Pol eta inh-1 50µM, POLI inh 20µM, Pol kappa inh-1 inconclusive | Pol eta inh-2 inconclusive
O=c1[nH]c(O)c(/C=C2/C=CC(c3cc(Cl)ccc3Cl)=N2)c(=O)[nH]1	Pol eta inh-1 18µM, FEN1 inhibitor inconclusive | Pol eta inh-2 inconclusive
Clc1ccc(COC(Cn2ccnc2)c2ccc(Cl)cc2Cl)cc1 (centres undefined)	FEN1 inhibitor inconclusive, Pol kappa inh-1 inconclusive
Cc1ccc(N2C(=O)NC(=O)/C(=C\c3ccoc3)C2=O)cc1	PI5P4K alpha inh inconclusive, POLB inh inconclusive, Pol eta inh-1 50µM, POLI inh 32µM, Pol kappa inh-1 inconclusive | Pol eta inh-2 48
O=C(NC1CCCCC1)c1cn(CCN2CCOCC2)c2cc(Cl)ccc2c1=O	none (no result: PI5P4K alpha inh, POLB inh, Pol eta inh-1, POLI inh, FEN1 inhibitor)
COC(=O)CCCc1[se]c2ccccc2c1I	none (no result: PI5P4K alpha inh, POLB inh, Pol eta inh-1, POLI inh, FEN1 inhibitor)
O=C(c1ccc2c(c1)N(Cc1ccc(F)cc1Cl)C(=O)c1ccccc1S2)N1CCC2(CC1)OCCO2	none (no result: PI5P4K alpha inh)
COc1cc(N2CCOCC2)ccc1/C=C1\C(=O)NC(=O)N(Cc2cccs2)C1=O	POLI inh inconclusive
C[C@]12CCC(=O)C=C1CCc1ccc(O)cc12	none (no result: PI5P4K alpha inh, POLB inh, Pol eta inh-1, POLI inh, FEN1 inhibitor)
CCOc1ccc(N2C(=O)NC(=O)/C(=C\c3ccc(N4CCCCC4)o3)C2=O)cc1	none
CCOc1ccc(N2C(=O)/C(=C/c3ccc(C)o3)C(=O)NC2=S)cc1	PI5P4K alpha inh -76, POLB inh 28µM, Pol eta inh-1 4µM, POLI inh 8.9µM, FEN1 inhibitor 22µM, Pol kappa inh-1 28µM | Pol eta inh-2 30
COc1cc2c(cc1OC)-c1c(OC)c(OC)c(CO)c3c1C(C2)N(C)CC3 (centres undefined)	none (no result: PI5P4K alpha inh, POLB inh, Pol eta inh-1, POLI inh, FEN1 inhibitor)
CCn1c(C)cc(/C=C2\C(=O)NC(=O)N(c3ccccc3C)C2=O)c1C	none
Cc1cc(/C=C2\C(=O)NC(=O)N(Cc3ccco3)C2=O)c(C)n1-c1ccc(O)cc1	PI5P4K alpha inh -83, POLB inh 11µM, Pol eta inh-1 20µM, POLI inh inconclusive, FEN1 inhibitor inconclusive, Pol kappa inh-1 40µM | Pol eta inh-2 inconclusive
CC[C@]12C=CCN3CC[C@@]4(c5ccc(OC)cc5N(C)[C@H]4[C@@](O)(C(=O)OC)[C@@H]1OC(C)=O)C32 (some centres undefined)	none (no result: PI5P4K alpha inh, POLB inh, Pol eta inh-1, POLI inh, FEN1 inhibitor)
O=C(O)C1C(C(=O)O)C2(Cl)C(Cl)=C(Cl)C1(Cl)C2(Cl)Cl (centres undefined)	POLI inh 45µM, Pol kappa inh-1 79µM (no result: POLB inh) | Pol eta inh-2 inconclusive
Cc1cccc(C)c1NC(=O)CN1CCCC1	none (no result: POLB inh)
COc1ccc(CCNc2oc(-c3ccc(OC)c(OC)c3)nc2P(=O)(OC)OC)cc1OC	none
O=C(Nc1ccc(Cl)c(C(F)(F)F)c1)NC1CC2CCCC(C1)N2Cc1ccccc1 (centres undefined)	none
Clc1ccc(C(c2ccc(Cl)cc2)n2cc[n+](CC(OCc3ccc(Cl)cc3Cl)c3ccc(Cl)cc3Cl)c2)cc1 (centres undefined)	Pol eta inh-1 inconclusive, POLI inh inconclusive, FEN1 inhibitor 79µM | Pol kappa inh-2 67
O=C1NC(=O)C2C1C1(Cl)C(Cl)=C(Cl)C2(Cl)C1(Cl)Cl (centres undefined)	none (no result: POLB inh)
O=c1cc(-c2ccc(O)c(O)c2)oc2c(C3O[C@H](CO)[C@@H](O)[C@H](O)[C@H]3O)c(O)cc(O)c12 (some centres undefined)	POLB inh 20µM, Pol eta inh-1 inconclusive, POLI inh 28µM, Pol kappa inh-1 20µM | Pol kappa inh-2 19 | Pol eta inh-2 inconclusive
CC(C)N(CC[C@@](C(N)=O)(c1ccccc1)c1ccccn1)C(C)C	none (no result: PI5P4K alpha inh, POLB inh, Pol eta inh-1, POLI inh, FEN1 inhibitor)
O=C(c1ccc2c(c1)N(Cc1cccc(F)c1)C(=O)c1ccccc1S2)N1CCC2(CC1)OCCO2	POLB inh 22µM, Pol eta inh-1 inconclusive (no result: PI5P4K alpha inh) | Pol kappa inh-2 inconclusive | Pol eta inh-2 inconclusive
Cc1ccc(S(=O)(=O)Cc2ccc(C(=O)N3CCC4(CC3)OCCO4)o2)cc1	POLB inh 10µM, Pol eta inh-1 13µM, POLI inh inconclusive, Pol kappa inh-1 inconclusive | Pol eta inh-2 inconclusive
CC1=Nc2ccccc2/C1=C/c1c(O)[nH]c(=O)[nH]c1=O	POLI inh inconclusive
Cc1ccc(N2C(=O)NC(=O)/C(=C\c3cc(C)n(-c4ccc(C(=O)O)cc4)c3C)C2=O)cc1	POLB inh inconclusive, Pol eta inh-1 35µM, POLI inh 25µM, Pol kappa inh-1 inconclusive | Pol eta inh-2 inconclusive
Cc1cc(/C=C2\C(=O)NC(=O)N(c3cccc(F)c3)C2=O)c(C)n1-c1ccc(C(=O)O)c(Cl)c1	PI5P4K alpha inh inconclusive, POLB inh 25µM, Pol eta inh-1 14µM, POLI inh inconclusive, Pol kappa inh-1 inconclusive | Pol eta inh-2 34
Cc1c(Cl)cccc1N1C(=O)NC(=O)/C(=C\c2cc(C)n(-c3cccc(C(=O)O)c3C)c2C)C1=O	POLB inh inconclusive, Pol eta inh-1 35µM, POLI inh 11µM, Pol kappa inh-1 79µM | Pol eta inh-2 inconclusive
O=C(CCCc1nc(-c2ccc(Cl)cc2)no1)NCC1CCCO1 (centres undefined)	none

High-throughput results from PubChem.
